# Source: PubChem BioAssay AID1159580 (chemical genetic matrix, 2015)
# Several values for one entry are separate records, joined by “and”; a condition that tells them apart may be missing. Equal values may be shown once. In all, about 5,500 compounds went through this assay and about 2,000 (36%) were called active. About 18% were inconclusive and are not listed. Rule as the data show it: active = normalized growth mostly below about 0.91 (no sharp cut-off); inconclusive = no clear call, values can overlap the other calls; inactive = mostly above about 0.92. The list shows a part of the results.
# Assay: chemical genetic growth profiling, strain panel (AID 1159580);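 also: tested at 20 µM; growth read once vehicle control cultures reached saturation at 30 °C; 1 = growth at the plate median or of vehicle wells; lower values mean less growth of the strain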
# Details: S. cerevisiae deletion strains, growth OD
structure (smiles),measurement,setting,value
COc1ccc(-c2coc3c(O)c(OC)ccc3c2=O)cc1,normalized growth,"locus YAL021C, strain ccr4, stronger effect = lower value",0.907 (inactive)
same,normalized growth,"locus YAL026C, strain drs2, stronger effect = lower value",0.944 (inactive)
same,normalized growth,"locus YAL030W, strain snc1, stronger effect = lower value",0.966 (inactive)
same,normalized growth,"locus YBL061C, strain skt5, stronger effect = lower value",0.983 (inactive)
same,normalized growth,"locus YBR009C, strain hhf1, stronger effect = lower value",0.887 (active)
same,normalized growth,"locus YBR021W, strain FUR4, stronger effect = lower value",0.818 (active)
same,normalized growth,"locus YBR023C, strain chs3, stronger effect = lower value",0.887 (active)
same,normalized growth,"locus YBR171W, strain sec66, stronger effect = lower value",0.957 (inactive)
same,normalized growth,"locus YBR229C, strain ROT2, stronger effect = lower value",0.905 (active)
same,normalized growth,"locus YBR231C, strain swc5, stronger effect = lower value",0.893 (active)
same,normalized growth,"locus YBR279W, strain paf1, stronger effect = lower value",0.977 (inactive)
same,normalized growth,"locus YCL011C, strain gbp2, stronger effect = lower value",0.927 (inactive)
same,normalized growth,"locus YCL016C, strain dcc1, stronger effect = lower value",0.877 (active)
same,normalized growth,"locus YCL029C, strain bik1, stronger effect = lower value",0.914 (inactive)
same,normalized growth,"locus YCL069W, strain vba3, stronger effect = lower value",0.945 (inactive)
same,normalized growth,"locus YCR088W, strain abp1, stronger effect = lower value",0.973 (inactive)
same,normalized growth,"locus YDL005C, strain med2, stronger effect = lower value",1.01 (inactive)
same,normalized growth,"locus YDL035C, strain GPR1, stronger effect = lower value",0.874 (inactive)
same,normalized growth,"locus YDL040C, strain nat1, stronger effect = lower value",0.987 (inactive)
same,normalized growth,"locus YDL074C, strain BRE1, stronger effect = lower value",0.786 (inactive)
same,normalized growth,"locus YDL101C, strain DUN1, stronger effect = lower value",0.932 (inactive)
same,normalized growth,"locus YDL185W, strain tfp1, stronger effect = lower value",0.888 (active)
same,normalized growth,"locus YDL192W, strain arf1, stronger effect = lower value",0.837 (active)
same,normalized growth,"locus YDR001C, strain nth1, stronger effect = lower value",1 (inactive)
same,normalized growth,"locus YDR069C, strain doa4, stronger effect = lower value",1 (inactive)
same,normalized growth,"locus YDR101C, strain arx1, stronger effect = lower value",0.863 (active)
same,normalized growth,"locus YDR137W, strain rgp1, stronger effect = lower value",0.696 (active)
same,normalized growth,"locus YDR159W, strain sac3, stronger effect = lower value",0.797 (active)
same,normalized growth,"locus YDR162C, strain NBP2, stronger effect = lower value",0.755 (active)
same,normalized growth,"locus YDR195W, strain ref2",1.01 (inactive)
same,normalized growth,"locus YDR297W, strain sur2, stronger effect = lower value",0.967 (inactive)
same,normalized growth,"locus YDR318W, strain mcm21, stronger effect = lower value",0.871 (active)
same,normalized growth,"locus YDR334W, strain swr1, stronger effect = lower value",0.96 (inactive)
same,normalized growth,"locus YDR335W, strain msn5, stronger effect = lower value",0.93 (inactive)
same,normalized growth,"locus YDR388W, stronger effect = lower value",0.944 (inactive)
same,normalized growth,"locus YDR392W, strain spt3, stronger effect = lower value",0.383 (active)
same,normalized growth,"locus YDR502C, strain sam2, stronger effect = lower value",0.936 (inactive)
same,normalized growth,"locus YEL003W, strain gim4, stronger effect = lower value",0.944 (inactive)
same,normalized growth,"locus YEL037C, strain rad23, stronger effect = lower value",0.959 (inactive)
same,normalized growth,"locus YEL061C, strain CIN8 (second series), stronger effect = lower value",0.963 (inactive)
same,normalized growth,"locus YEL061C, strain CIN8, stronger effect = lower value",0.931 (inactive)
same,normalized growth,"locus YER015W, strain faa2, stronger effect = lower value",0.939 (inactive)
same,normalized growth,"locus YER016W, strain bim1, stronger effect = lower value",0.966 (inactive)
same,normalized growth,"locus YER110C, stronger effect = lower value",0.904 (inactive)
same,normalized growth,"locus YER111C, strain swi4, stronger effect = lower value",0.993 (inactive)
same,normalized growth,"locus YER155C, strain BEM2 (second series), stronger effect = lower value",0.54 (active)
same,normalized growth,"locus YER155C, strain BEM2, stronger effect = lower value",0.942 (inactive)
same,normalized growth,"locus YER167W, strain BCK2, stronger effect = lower value",0.87 (active)
same,normalized growth,"locus YFR010W, strain ubp6, stronger effect = lower value",1 (inactive)
same,normalized growth,"locus YGL078C, strain dbp3, stronger effect = lower value",0.959 (inactive)
same,normalized growth,"locus YGL086W, strain mad1, stronger effect = lower value",0.862 (active)
same,normalized growth,"locus YGL167C, strain pmr1, stronger effect = lower value",0.976 (inactive)
same,normalized growth,"locus YGL173C, strain kem1, stronger effect = lower value",0.97 (inactive)
same,normalized growth,"locus YGL227W, strain vid30, stronger effect = lower value",0.983 (inactive)
same,normalized growth,"locus YGL240W, strain doc1, stronger effect = lower value",0.851 (active)
same,normalized growth,"locus YGL248W, strain PDE1, stronger effect = lower value",0.906 (inactive)
same,normalized growth,"locus YGL253W, strain hxk2, stronger effect = lower value",0.954 (inactive)
same,normalized growth,"locus YGR135W, strain pre9, stronger effect = lower value",0.916 (inactive)
same,normalized growth,"locus YGR252W, strain gcn5, stronger effect = lower value",0.781 (inactive)
same,normalized growth,"locus YHR013C, strain ard1, stronger effect = lower value",0.966 (inactive)
same,normalized growth,"locus YHR027C, strain rpn1, stronger effect = lower value",0.98 (inactive)
same,normalized growth,"locus YHR030C, strain SLT2, stronger effect = lower value",0.943 (inactive) and 1.02 (inactive)
same,normalized growth,"locus YHR079C, strain IRE1 (second series), stronger effect = lower value",0.955 (inactive)
same,normalized growth,"locus YHR079C, strain IRE1, stronger effect = lower value",1.01 (inactive)
same,normalized growth,"locus YHR094C, strain hxt1, stronger effect = lower value",0.941 (inactive)
same,normalized growth,"locus YHR129C, strain ARP1, stronger effect = lower value",0.907 (active)
same,normalized growth,"locus YHR142W, strain chs7, stronger effect = lower value",0.832 (active)
same,normalized growth,"locus YHR200W, strain rpn10, stronger effect = lower value",0.902 (active)
same,normalized growth,"locus YIL066C, strain RNR3, stronger effect = lower value",0.757 (active)
same,normalized growth,"locus YIL073C, strain SPO22, stronger effect = lower value",0.824 (inactive)
same,normalized growth,"locus YIL125W, strain kgd1, stronger effect = lower value",0.948 (inactive)
same,normalized growth,"locus YIR030C, strain dcg1, stronger effect = lower value",0.944 (inactive)
same,normalized growth,"locus YJL092W, strain hpr5, stronger effect = lower value",0.982 (inactive)
same,normalized growth,"locus YJL095W, strain BCK1 (second series), stronger effect = lower value",0.959 (inactive)
same,normalized growth,"locus YJL095W, strain BCK1, stronger effect = lower value",0.757 (active) and 1 (inactive)
same,normalized growth,"locus YJL115W, strain asf1, stronger effect = lower value",0.943 (inactive)
same,normalized growth,"locus YJL129C, strain trk1, stronger effect = lower value",0.731 (active)
same,normalized growth,"locus YJL134W, strain LCB3, stronger effect = lower value",0.937 (inactive)
same,normalized growth,"locus YJL154C, strain vps35, stronger effect = lower value",0.974 (inactive)
same,normalized growth,"locus YJL164C, strain tpk1, stronger effect = lower value",0.941 (inactive)
same,normalized growth,"locus YJL166W, strain qcr8, stronger effect = lower value",0.828 (active)
same,normalized growth,"locus YJL168C, strain set2, stronger effect = lower value",0.954 (inactive)
same,normalized growth,"locus YJL187C, strain SWE1 (second series), stronger effect = lower value",0.904 (inactive)
same,normalized growth,"locus YJR066W, strain TOR1, stronger effect = lower value",0.959 (inactive)
